Screens deposited in PubChem by several laboratories.
697 NFkB inh: inhibitors of the PMA/ionomycin-induced NF-kB reporter in 697 B cells. 697 B-cell NF-kB luciferase reporter, 16 h. inhibition, % at 4 µM. 0.33% of 330,000 active. AID 435022; in the data active = inhibition above about 35%
Gli-Sufu antag: antagonists of Gli-Sufu signaling; Sufu-KO-LIGHT fibroblasts, Gli luciferase reporter luminescence; inhibition, % at 5 µM; 0.74% of 340,000 active;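 active = inhibition above about 55%, limit read from the data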;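 note: 0% = DMSO-treated cells and 100% = wells with medium but no cells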
esBAF inh: inhibitors of esBAF chromatin remodeling in mouse ES cells | Bmi1-luciferase knock-in reporter, 24 h; 100% = twice the neutral-well signal | reporter increase, % at 12.5 µM | 2% of 350,000 active; in the data active = activation above about 40%;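 note: 0% = median of the plate's neutral control wells and 100% = double that signal; a rise in the Bmi1 reporter signal indicates esBAF inhibition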
SMARCA2 act: activators of SMARCA2 function; activation, % at 9.1 µM; MG213 cells, MMTV-luciferase reporter, dexamethasone, overnight; AID 652017; 1% of 370,000 active; in the data active = activation above about 7.8%;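 note: 0% = vehicle wells and 100% = reference activator wells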
Jurkat NFkB inh: lowers PMA/ionomycin-induced NF-kB signal in Jurkat cells. PMA/ionomycin-induced NF-kB luciferase reporter, luminescence. inhibition, % at 4 µM. AID 435003. 0.53% of 330,000 active; in the data active = inhibition above about 50%
The depositor's hits bear a star. Sampled rows, rich in hits. Any-hit rate of the full collection: about 3.3%.

What do the screens show for `Cc1cccc(NC(=O)C(=O)NCC2CCCN2S(=O)(=O)c2cccs2)c1` (stereo not drawn)?
esBAF inh: 42*; SMARCA2 act: -1

Results for C[C@@H]1CN([C@H](C)CO)C(=O)c2cccc(NC(=O)Nc3ccc4c(c3)OCO4)c2O[C@H]1CN(C)Cc1ccncc1 ?
esBAF inh: 22

Results for C[C@@H]1CCCCO[C@@H](CN(C)Cc2ccc(C(=O)O)cc2)[C@@H](C)CN([C@@H](C)CO)C(=O)c2cc(NC(=O)Nc3cccc4ccccc34)ccc2O1 ?
esBAF inh: -4

Results for COc1cccc(CN2[C@H](CO)[C@@H]3c4ccccc4N(C(=O)c4cccnc4)C[C@@H]32)c1 ?
esBAF inh: -2

Results for O=[N+]([O-])c1cc(C=NN2CCCCCC2)ccc1Cl ?
Gli-Sufu antag: -40; esBAF inh: 74*; SMARCA2 act: 0

How did O=C(O)c1cc(-c2ccc(-c3c(-c4ccc5c(c4)OCO5)noc3-c3ccsc3)cc2)nc2ccccc12 do in these assays?
Gli-Sufu antag: -28; esBAF inh: 68*; SMARCA2 act: 3

How did CNC[C@@H]1Oc2c(cccc2N(C)C)C(=O)N([C@H](C)CO)C[C@H]1C do in these assays?
esBAF inh: -2

Results for CN(C)C(=O)[C@H]1[C@H](CO)[C@H]2Cn3c(ccc(C4=CCCC4)c3=O)[C@@H]1N2CC1CCOCC1 ?
esBAF inh: -2

Results for CC(=O)Nc1cccc(-c2nc3ccc(NC(C)=O)cc3s2)c1 ?
697 NFkB inh: -89; Gli-Sufu antag: -91; esBAF inh: 54*; SMARCA2 act: 6; Jurkat NFkB inh: -73

How did O=C(c1cc(COc2ccc(F)cc2F)on1)N1CC2C[C@@H]3CC1C[C@H](C2)C3 do in these assays?
697 NFkB inh: -83; Gli-Sufu antag: -9; esBAF inh: 55*; SMARCA2 act: 1; Jurkat NFkB inh: -47

Results for O=C1S/C(=C\c2cccs2)C(=O)N1c1ccc(O)cc1 ?
697 NFkB inh: -78; Gli-Sufu antag: -41; esBAF inh: 50*; SMARCA2 act: 7; Jurkat NFkB inh: -24

How did COCc1cc(=O)[nH]c(Nc2nc3ccccc3o2)n1 do in these assays?
697 NFkB inh: -44; Gli-Sufu antag: 20; esBAF inh: 50*; SMARCA2 act: 3; Jurkat NFkB inh: -31

What do the screens show for `CCOc1ccc2nc(SCC(=O)c3ccccc3)sc2c1`?
697 NFkB inh: -28; Gli-Sufu antag: -27; esBAF inh: 47*; SMARCA2 act: 7; Jurkat NFkB inh: -5

Results for C[C@H](CO)N1C[C@H](C)[C@H](CN(C)C(=O)c2ccc3c(c2)OCO3)Oc2ncc(C3=CCCC3)cc2C1=O ?
esBAF inh: 0

How did Clc1ccc2nc(-c3ccc(Cl)nc3)[nH]c2c1 do in these assays?
697 NFkB inh: -76; Gli-Sufu antag: -53; esBAF inh: 58*; SMARCA2 act: 6; Jurkat NFkB inh: 1

What do the screens show for `C[C@H](CO)N1C[C@H](C)[C@@H](CN(C)S(=O)(=O)c2ccc(F)cc2)Oc2ccc(NC(=O)Nc3ccc(F)cc3)cc2CC1=O`?
esBAF inh: 6

How did CCN=c1scc(-c2ccco2)n1/N=C/c1ccc(OC)c(O)c1 do in these assays?
697 NFkB inh: -22; Gli-Sufu antag: -24; esBAF inh: 54*; SMARCA2 act: 1; Jurkat NFkB inh: -87

What do the screens show for `CCCn1cnc2cc(NC(=O)c3cccs3)ccc21`?
697 NFkB inh: -53; Gli-Sufu antag: -64; esBAF inh: 55*; SMARCA2 act: 0; Jurkat NFkB inh: -113

How did O=S(=O)(N[C@@H]1CC[C@H](CCn2cc(-c3ccc(F)cc3)nn2)O[C@@H]1CO)c1ccccc1F do in these assays?
esBAF inh: 5

What do the screens show for `CC(C)C#Cc1cnc2c(c1)C(=O)N([C@@H](C)CO)C[C@H](C)[C@@H](CN(C)Cc1cccc(F)c1)O2`?
esBAF inh: 3

How did CCn1cnc2sc(-c3ccccc3)cc2c1=O do in these assays?
697 NFkB inh: -118; Gli-Sufu antag: 9; esBAF inh: 49*; SMARCA2 act: 3; Jurkat NFkB inh: -88

Results for O=C(NCC(=O)N1CC=C(c2ccccc2)CC1)c1ccc(OC(F)F)cc1 ?
697 NFkB inh: -3; Gli-Sufu antag: 18; esBAF inh: -27; SMARCA2 act: -5; Jurkat NFkB inh: 0

Results for O=C1NC2c3ccccc3CC2O1 (stereo not drawn) ?
697 NFkB inh: -9; Gli-Sufu antag: -9; esBAF inh: -4; SMARCA2 act: 1; Jurkat NFkB inh: -17

Results for CN(C)S(=O)(=O)c1ccc(C(=O)NCCOc2ccc(F)cc2)cc1 ?
697 NFkB inh: -45; Gli-Sufu antag: -23; esBAF inh: 61*; SMARCA2 act: 3; Jurkat NFkB inh: -27

How did COc1ccc(S(=O)(=O)N[C@@H]2CC[C@H](CC(=O)NCCc3ccncc3)O[C@@H]2CO)cc1 do in these assays?
esBAF inh: 0

Results for CCOC(=O)CNC(=O)CSc1nc(-c2ccc(OC)cc2)ns1 ?
697 NFkB inh: 11; Gli-Sufu antag: 5; esBAF inh: -6; SMARCA2 act: 0; Jurkat NFkB inh: -9

What do the screens show for `CC1=C(C(=O)OC2CCCCCC2)C(c2ccc(C)o2)C2=C(CCCC2=O)N1` (stereo not drawn)?
697 NFkB inh: -1; Gli-Sufu antag: 4; esBAF inh: -5; SMARCA2 act: 1; Jurkat NFkB inh: -1

What do the screens show for `COc1ccc(S(=O)(=O)Nc2ccc3c(c2)CC(=O)N([C@@H](C)CO)C[C@@H](C)[C@H](CN(C)C(=O)NC2CCCCC2)O3)cc1`?
esBAF inh: 2

How did CCCCCOc1ccc(Br)cc1CSC(=N)N do in these assays?
Gli-Sufu antag: 66*; SMARCA2 act: -9

How did Cc1ccc(NC(=S)NC(=O)c2cccs2)cc1F do in these assays?
697 NFkB inh: -66; Gli-Sufu antag: -74; esBAF inh: 81*; SMARCA2 act: 5; Jurkat NFkB inh: -57

Results for C[C@@H]1CN([C@H](C)CO)C(=O)c2cc(C#C[C@@H](C)O)cnc2O[C@@H]1CN(C)C(=O)c1ccc(F)cc1 ?
esBAF inh: 0

How did Cc1nc(C)c(-c2ccc(SCc3ccccc3F)nn2)s1 do in these assays?
697 NFkB inh: -83; Gli-Sufu antag: -24; esBAF inh: 69*; SMARCA2 act: 2; Jurkat NFkB inh: -57

Results for CO[C@@H]1CN(C)C(=O)c2ccc(NS(=O)(=O)c3ccc(C)cc3)cc2OC[C@H](C)N(Cc2nccs2)C[C@@H]1C ?
esBAF inh: -1

How did O=C(NC1CC1)c1cc2c(s1)-c1ccccc1OC2 do in these assays?
697 NFkB inh: -71; Gli-Sufu antag: -50; esBAF inh: 45*; SMARCA2 act: 0; Jurkat NFkB inh: -23

Results for COc1cccc(CNC(=O)c2cc3c(c(-c4cccc(-c5ccncc5)c4)n2)[C@@H](CCO)N([S@](=O)C(C)(C)C)C3)c1 ?
esBAF inh: 5

Results for CCS(=O)(=O)N[C@H]1C=C[C@@H](CC(=O)NC2Cc3ccccc3C2)O[C@@H]1CO ?
esBAF inh: 1
